Laboratory results published in PubChem BioAssay AID1159580 (chemical genetic matrix, 2015).
In all, about 5,500 compounds went through this assay and about 2,000 (36%) were called active. Inconclusive results (about 18%) are left out. Cut-off read from the data, not from the text of the source: active = normalized growth mostly below about 0.91 (no sharp cut-off); inconclusive = no clear call, values can overlap the other calls; inactive = mostly above about 0.92. This is one part of the list.

Test: chemical genetic growth profiling, strain panel (AID 1159580);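 note: tested at 20 µM; growth read once vehicle control cultures reached saturation at 30 °C; 1 = growth at the plate median or of vehicle wells; lower values mean less growth of the strain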
Conditions: growth OD

Measured: normalized growth

N=C(N)N
inactive: S. cerevisiae deletion strains, locus YJR075W, strain HOC1, active compounds read low 0.988 | S. cerevisiae deletion strains, locus YKL009W, strain mrt4, active compounds read low 0.997 | S. cerevisiae deletion strains, locus YKL068W, active compounds read low 0.982 | S. cerevisiae deletion strains, locus YKL085W, strain MDH1 (second series), active compounds read low 0.97 | S. cerevisiae deletion strains, locus YKL085W, strain MDH1, active compounds read low 0.97 | S. cerevisiae deletion strains, locus YKL160W, strain elf1, active compounds read low 1 | S. cerevisiae deletion strains, locus YKL190W, strain CNB1, active compounds read low 0.993 | S. cerevisiae deletion strains, locus YKR001C, strain vps1, active compounds read low 0.996 | S. cerevisiae deletion strains, locus YKR026C, strain gcn3, active compounds read low 0.999 | S. cerevisiae deletion strains, locus YKR091W, strain srl3, active compounds read low 1 | S. cerevisiae deletion strains, locus YLL001W, strain dnm1, active compounds read low 0.993 | S. cerevisiae deletion strains, locus YLL026W, active compounds read low 0.994 | S. cerevisiae deletion strains, locus YLL041C, strain sdh2, active compounds read low 1 | S. cerevisiae deletion strains, locus YLR027C, strain aat2, active compounds read low 1.01 | S. cerevisiae deletion strains, locus YLR039C, strain RIC1, active compounds read low 1.01 | S. cerevisiae deletion strains, locus YLR058C, strain SHM2, active compounds read low 0.999 | S. cerevisiae deletion strains, locus YLR102C, strain apc9, active compounds read low 0.986 | S. cerevisiae deletion strains, locus YLR113W, strain HOG1, active compounds read low 0.996 | S. cerevisiae deletion strains, locus YLR221C, strain rsa3, active compounds read low 0.982 | S. cerevisiae deletion strains, locus YLR258W, strain gsy2, active compounds read low 0.996 | S. cerevisiae deletion strains, locus YLR262C, strain YPT6 (second series), active compounds read low 0.991 | S. cerevisiae deletion strains, locus YLR262C, strain YPT6, active compounds read low 1.01 | S. cerevisiae deletion strains, locus YLR268W, strain sec22, active compounds read low 0.937 | S. cerevisiae deletion strains, locus YLR320W, strain mms22, active compounds read low 0.983 | S. cerevisiae deletion strains, locus YLR330W, strain CHS5, active compounds read low 0.991 | S. cerevisiae deletion strains, locus YLR342W, strain FKS1 (second series), active compounds read low 1.13 | S. cerevisiae deletion strains, locus YLR342W, strain FKS1, active compounds read low 0.993 | S. cerevisiae deletion strains, locus YLR357W, strain rsc2, active compounds read low 0.977 | S. cerevisiae deletion strains, locus YLR370C, strain arc18, active compounds read low 1.01 | S. cerevisiae deletion strains, locus YLR371W, strain rom2, active compounds read low 0.961 | S. cerevisiae deletion strains, locus YLR384C, strain iki3, active compounds read low 0.985 | S. cerevisiae deletion strains, locus YLR418C, strain cdc73, active compounds read low 1.02 | S. cerevisiae deletion strains, locus YML016C, strain PPZ1, active compounds read low 1 | S. cerevisiae deletion strains, locus YML032C, strain rad52, active compounds read low 0.96 | S. cerevisiae deletion strains, locus YML120C, strain ndi1, active compounds read low 1.02 | S. cerevisiae deletion strains, locus YML124C, strain tub3, active compounds read low 0.991 | S. cerevisiae deletion strains, locus YMR058W, strain fet3, active compounds read low 1 | S. cerevisiae deletion strains, locus YMR078C, strain ctf18, active compounds read low 0.967 | S. cerevisiae deletion strains, locus YMR125W, strain sto1, active compounds read low 0.996 | S. cerevisiae deletion strains, locus YMR129W, active compounds read low 0.992 | S. cerevisiae deletion strains, locus YMR205C, strain PFK2, active compounds read low 1.01 | S. cerevisiae deletion strains, locus YMR223W, strain ubp8, active compounds read low 1.02 | S. cerevisiae deletion strains, locus YMR231W, strain pep5, active compounds read low 0.994 | S. cerevisiae deletion strains, locus YMR263W, strain SAP30, active compounds read low 0.992 | S. cerevisiae deletion strains, locus YMR307W, strain GAS1, active compounds read low 1.14 | S. cerevisiae deletion strains, locus YNL067W, strain RPL9B, active compounds read low 0.987 | S. cerevisiae deletion strains, locus YNL071W, strain lat1, active compounds read low 1.01 | S. cerevisiae deletion strains, locus YNL128W, strain TEP1, active compounds read low 0.995 | S. cerevisiae deletion strains, locus YNL153C, strain GIM3, active compounds read low 1 | S. cerevisiae deletion strains, locus YNL183C, strain NPR1, active compounds read low 0.949 | S. cerevisiae deletion strains, locus YNL209W, strain ssb2, active compounds read low 1.02 | S. cerevisiae deletion strains, locus YNL233W, strain BNI4, active compounds read low 0.994 | S. cerevisiae deletion strains, locus YNL248C, strain rpa49, active compounds read low 0.92 | S. cerevisiae deletion strains, locus YNL250W, strain rad50, active compounds read low 0.99 | S. cerevisiae deletion strains, locus YNL271C, strain bni1, active compounds read low 0.993 | S. cerevisiae deletion strains, locus YNL298W, strain CLA4, active compounds read low 0.999 | S. cerevisiae deletion strains, locus YNL307C, strain MCK1, active compounds read low 0.991 | S. cerevisiae deletion strains, locus YNL322C, strain KRE1 (second series), active compounds read low 0.997 | S. cerevisiae deletion strains, locus YNL322C, strain KRE1, active compounds read low 0.993 | S. cerevisiae deletion strains, locus YNR049C, strain mso1, active compounds read low 0.991 | S. cerevisiae deletion strains, locus YNR052C, strain pop2, active compounds read low 0.971 | S. cerevisiae deletion strains, locus YOL006C, strain TOP1, active compounds read low 0.979 | S. cerevisiae deletion strains, locus YOL012C, strain htz1 0.806 | S. cerevisiae deletion strains, locus YOL147C, strain pex11, active compounds read low 0.976 | S. cerevisiae deletion strains, locus YOR001W, strain rrp6, active compounds read low 0.949 | S. cerevisiae deletion strains, locus YOR061W, strain CKA2, active compounds read low 0.991 | S. cerevisiae deletion strains, locus YOR069W, strain VPS5, active compounds read low 0.999 | S. cerevisiae deletion strains, locus YOR070C, strain gyp1, active compounds read low 0.979 | S. cerevisiae deletion strains, locus YOR080W, strain dia2, active compounds read low 0.979 | S. cerevisiae deletion strains, locus YOR083W, strain WHI5, active compounds read low 1.01 | S. cerevisiae deletion strains, locus YOR106W, strain vam3, active compounds read low 1.01 | S. cerevisiae deletion strains, locus YOR136W, strain idh2, active compounds read low 0.986 | S. cerevisiae deletion strains, locus YOR144C, strain elg1, active compounds read low 0.977 | S. cerevisiae deletion strains, locus YOR184W, strain ser1, active compounds read low 0.974 | S. cerevisiae deletion strains, locus YOR231W, strain MKK1, active compounds read low 1.02 | S. cerevisiae deletion strains, locus YOR265W, strain rbl2, active compounds read low 0.998 | S. cerevisiae deletion strains, locus YOR270C, strain vph1, active compounds read low 0.969 | S. cerevisiae deletion strains, locus YOR290C, strain snf2, active compounds read low 0.975 | S. cerevisiae deletion strains, locus YOR316C, strain cot1, active compounds read low 0.965 | S. cerevisiae deletion strains, locus YPL051W, strain arl3, active compounds read low 0.983 | S. cerevisiae deletion strains, locus YPL055C, strain LGE1, active compounds read low 1.01 | S. cerevisiae deletion strains, locus YPL078C, strain atp4, active compounds read low 1.01 | S. cerevisiae deletion strains, locus YPL106C, strain sse1, active compounds read low 1.01 | S. cerevisiae deletion strains, locus YPL240C, strain hsp82, active compounds read low 0.999 | S. cerevisiae deletion strains, locus YPL241C, strain CIN2, active compounds read low 0.998 | S. cerevisiae deletion strains, locus YPL256C, strain CLN2, active compounds read low 1.07 | S. cerevisiae deletion strains, locus YPR119W, strain clb2, active compounds read low 0.974 | S. cerevisiae deletion strains, locus YPR141C, strain kar3, active compounds read low 0.982 | S. cerevisiae deletion strains, locus YPR163C, strain tif3, active compounds read low 0.976 | S. cerevisiae deletion strains, locus YPR167C, strain met16, active compounds read low 0.971 | S. cerevisiae deletion strains, strain wtn01, active compounds read low 0.981 | S. cerevisiae strains, strain wild type, active compounds read low 1
